Compounds with a hit are over-represented: about 2.9% of the library has one in this group of screens.
TRPML1 ag = agonists of human TRPML1 channel; activation, % (test concentration not listed); Q9GZU1; AID 624414; actives 0.12% (n = 410,000); TRPML1-expressing cells, Ca2+ dye fluorescence, FDSS; in the data active = activation above about 50%; inconclusive = mostly about 30% to 49%; also: 0% is about no effect
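TRPML1-DL cells, Tet-induced overnight (~16 h, 37 degrees C), loaded 45-90 min at room temperature with Ca8 no-wash calcium dye plus quencher. FDSS fluorescence: 10 s baseline, compound pin-transfer, 110 s agonist read, then EC80 54-4 (4uM final) and 110 s antagonist read.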
D3 ag = D3 dopamine receptor (human) agonism; actives 0.58% (n = 410,000); P35462; AID 652048; D3R DiscoveRx beta-arrestin cells, luminescence, 90 min; max activation, %; in the data active = max activation above about 30%; also: 0% is about no effect
Target sequence (P35462 whole entry, looked up): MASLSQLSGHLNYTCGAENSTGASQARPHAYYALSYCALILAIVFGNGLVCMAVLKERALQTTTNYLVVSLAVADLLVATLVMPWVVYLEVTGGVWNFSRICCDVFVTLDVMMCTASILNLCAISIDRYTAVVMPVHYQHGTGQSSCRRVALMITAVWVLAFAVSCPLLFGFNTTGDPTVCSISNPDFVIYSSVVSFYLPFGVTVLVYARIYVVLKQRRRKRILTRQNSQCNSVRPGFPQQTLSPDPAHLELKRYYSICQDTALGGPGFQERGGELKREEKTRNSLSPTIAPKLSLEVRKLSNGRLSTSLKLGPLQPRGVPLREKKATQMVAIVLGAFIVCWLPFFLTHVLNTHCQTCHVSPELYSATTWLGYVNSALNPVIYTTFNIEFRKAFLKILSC
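Agonist-mode cell screen: cells plated at 1500/well and incubated overnight at 37 °C, then exposed to library compounds for 90 min at 37 °C. Detection reagent was added for 30–60 min at room temperature, and luminescence was read.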
TRPML1 inh = inhibitors of human TRPML1 channel | actives 0.02% (n = 390,000) | TRPML1-inducible cells, Ca2+ dye fluorescence, FDSS; active compounds read low; inhibition of EC80 agonist-evoked calcium signal | activity change, negative = inhibition, % (test concentration not listed) | Q9GZU1; in the data active = activity change below about -50%; inconclusive = between about -30% and that limit;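 also: stimulus is agonist 54-4 at its EC80 concentration; % is scaled to controls: 0 for no effect and ±100 for the full control effect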
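TRPML1-DL cells, Tet-induced overnight (~16 h, 37 °C) at 1,500 cells/well, were loaded with Ca8 no-wash dye plus quencher for 45-90 min at room temperature. Compounds were pinned during FDSS kinetic reading; agonist 54-4 at EC80 (4 uM final) then added.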
DRD3 antagonist = D3 dopamine receptor (human) antagonism. P35462. actives 2.5% (n = 360,000). max response, negative = inhibition, %. AID 652054. D3R cells, DiscoveRx beta-arrestin luminescence, antagonist mode; active compounds read low; in the data active = max response below about -50%; inconclusive = no clear call, values can overlap the other calls; also: % is scaled to controls: 0 for no effect and ±100 for the full control effect
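Cells plated overnight at 1500 cells/well, then exposed to library compounds with dopamine controls for 90 minutes at 37 degrees C. DiscoveRx reagent added for 30–60 minutes at room temperature; luminescence read, quantitative HTS format.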
Starred values were filed as active, the others as inactive.

`O=C(O)COc1ccc2occ(C(=O)c3ccccc3)c2c1` gave TRPML1 ag -1.0, D3 ag -2.1, TRPML1 inh 4.1 and DRD3 antagonist inconclusive.
Brc1ccc(Nc2c3c(nc4nncn24)CCC3)cc1 was read as TRPML1 ag -0.2, D3 ag -3.0 and TRPML1 inh 18.8.
Screening COc1cccc(Nc2nc3cc(C)ccc3nc2NS(=O)(=O)c2ccc(Cl)cc2)c1 returned TRPML1 ag 0.2, D3 ag 43.3* and TRPML1 inh 1.2.
`O=C(CN1C(=O)CC(c2ccc(F)cc2)=Nc2ccccc21)NCc1ccccc1Cl` gave TRPML1 ag -0.6, D3 ag -16.6 and TRPML1 inh 1.6.
Screening COc1cc(/C=N/NC(=O)Cc2ccccc2)cc([N+](=O)[O-])c1O returned TRPML1 ag -1.4, D3 ag -7.0, TRPML1 inh -3.4 and DRD3 antagonist -55.6*.
COCC(N)(c1ccccc1)c1nc2ccccc2n1C (configuration not stated) was read as TRPML1 ag -0.3, D3 ag 1.2, TRPML1 inh -4.0 and DRD3 antagonist -88.9*.
For COc1ccc(NS(=O)(=O)c2cc(C)ccc2OC)cc1OC the results were TRPML1 ag -0.1, D3 ag 9.9, TRPML1 inh 11.9 and DRD3 antagonist -58.0*.
C1COCCNCCOCCOCCN1 was read as TRPML1 ag 3.9, D3 ag 0.9, TRPML1 inh 5.9 and DRD3 antagonist -92.0*.
`CC(O)[C@@H]1NC(=O)[C@H](Cc2ccccc2)NC(=O)[C@H](C(C)O)NC(=O)[C@H](CCCCN)NC(=O)[C@H](Cc2c[nH]c3ccccc23)NC(=O)[C@H](Cc2ccccc2)NC(=O)[C@H](Cc2ccccc2)NC(=O)[C@H](CC(N)=O)NC(=O)[C@H](CCCCN)NC(=O)[C@@H](NC(=O)CNC(=O)[C@H](C)N)CSSC[C@@H](C(=O)O)NC(=O)[C@H](CO)NC1=O` (some centres not stated) gave D3 ag -4.9.
`Cc1ccc(O)c(C(=O)c2cc(C#N)c(=O)n(-c3nccs3)c2)c1` gave TRPML1 ag 62.8*, D3 ag 4.6, TRPML1 inh -6.4 and DRD3 antagonist 3.0.
`COc1cc2nc(N3CCN(C)CC3)nc(NC3CCN(Cc4ccccc4)CC3)c2cc1OC` gave TRPML1 ag -0.2.
Screening CC(CCc1ccc(O)cc1)NCCc1ccc(O)c(O)c1 (configuration not stated) returned TRPML1 ag 0.3, D3 ag 108.0*, TRPML1 inh -1.4 and DRD3 antagonist 7.9.
CC(=O)NC(CC(=O)NC(C)c1ccc(Cl)cc1Cl)c1ccccc1 (configuration not stated) was read as TRPML1 ag -0.3, D3 ag -19.0, TRPML1 inh -10.1 and DRD3 antagonist -50.7*.
COC(=O)c1[nH]c2ccccc2c1NC(=O)CN1CCCCCC1 was read as TRPML1 ag -0.5, D3 ag 7.7, TRPML1 inh 47.9 and DRD3 antagonist -52.9*.
For CC(C)n1c(CN(C)Cc2ccccc2)nc2c1c(=O)n(C)c(=O)n2C the results were TRPML1 ag 1.4, D3 ag 50.1*, TRPML1 inh 7.7 and DRD3 antagonist 80.5.
Cc1cn([C@H]2C[C@H](O)[C@@H](/C=C/C(=O)NCCc3cccnc3)O2)c(=O)[nH]c1=O was read as TRPML1 ag -0.1, D3 ag 58.9*, TRPML1 inh 15.5 and DRD3 antagonist -22.9.
Screening Cc1ccccc1C(c1ncccc1C)N(C)C(=O)C1CCN(CCOc2ccc(Cl)cc2Cl)CC1 (configuration not stated) returned TRPML1 ag 0.8, D3 ag 19.8 and DRD3 antagonist -21.5.
`Cc1cccc(CCN(C(=O)c2snc(C(N)=O)c2N)C(C(=O)NCC2CCCO2)c2ccc(F)cc2)c1` (configuration not stated) gave TRPML1 ag 1.0, D3 ag 2.1, TRPML1 inh 12.5 and DRD3 antagonist 8.5.
CCN1CCOC(=O)C1CC(=O)Nc1cc(C)cc(C)c1 (configuration not stated) was read as TRPML1 ag 1.9, D3 ag -4.9 and TRPML1 inh 11.4.
For Cc1ccc(Sc2nc(-c3ccccc3)nnc2C(F)(F)F)cc1 the results were TRPML1 ag -0.4, D3 ag -5.2, TRPML1 inh 20.2 and DRD3 antagonist -70.3*.
Screening Cc1ccc2nc(Cl)c3nnnn3c2c1 returned TRPML1 ag 4.6, D3 ag -6.4, TRPML1 inh 1.5 and DRD3 antagonist -108.7*.
`CC1(c2ccc([N+](=O)[O-])cc2)NC(=O)N(CC(=O)Nc2ccc(N3CCCCC3)cc2)C1=O` (configuration not stated) gave TRPML1 ag 9.6, D3 ag -11.3, TRPML1 inh -14.1 and DRD3 antagonist -50.8*.
Screening CNC(=S)N/N=C/c1ccc(N(C)C)cc1 returned TRPML1 ag 0.4, D3 ag 4.8, TRPML1 inh -25.3 and DRD3 antagonist -10.1.
`O=C1[C@@H]2Cc3c([nH]c4ccccc34)C(c3cccc([N+](=O)[O-])c3)N2C(=O)CN1CCCO` (some centres not stated) gave D3 ag -8.6 and DRD3 antagonist -58.5*.
Screening CN(c1ccccc1)S(=O)(=O)c1ccc2c(c1)OCCO2 returned TRPML1 ag -0.7, D3 ag 40.8*, TRPML1 inh -9.8 and DRD3 antagonist -11.3.
For CC(C)c1ccc(CN2CCC(C(=O)NCc3cccnc3)CC2)cc1 the results were TRPML1 ag -0.3, D3 ag -5.2, TRPML1 inh 3.1 and DRD3 antagonist -83.4*.
For C[C@H](CO)N1C[C@H](C)[C@@H](CN(C)C(=O)c2ccc(F)cc2)Oc2cc(Br)ccc2S1(=O)=O the results were TRPML1 ag 0.1, D3 ag -4.5, TRPML1 inh -6.5 and DRD3 antagonist -95.2*.
O=C(CCN1CCN(c2ccccc2)CC1)Nc1ccc(OCc2ccccc2)cc1 was read as TRPML1 ag -0.5, D3 ag 34.7*, TRPML1 inh 1.4 and DRD3 antagonist -9.2.
`CCCNc1nc2c(c(=O)[nH]c(=O)n2C)n1CCCc1ccccc1` gave TRPML1 ag -0.2, D3 ag -1.2, TRPML1 inh 12.4 and DRD3 antagonist 27.0.
For CCn1cc2nc(SCC(=O)Nc3ccc(C)cc3)n(Cc3ccc(C)cc3)c(=O)c2n1 the results were TRPML1 ag 0.0, D3 ag -14.4 and TRPML1 inh 10.0.
For CNc1cc([N+](=O)[O-])ccc1N/C=C/C(=O)c1ccc2c(c1)OCO2 the results were TRPML1 ag 0.4, D3 ag -22.8, TRPML1 inh 12.5 and DRD3 antagonist -50.3*.
CCOC(=O)Cn1nc(N2CCN(c3ccc(F)cc3)CC2)ccc1=O was read as TRPML1 ag -0.8, D3 ag 8.0 and TRPML1 inh 2.6.
`CCCN(CCC)C(=O)CSc1nc2n[nH]c(C)c2c(=N)n1-c1ccc(OC)cc1` gave TRPML1 ag 1.4, D3 ag 2.1, TRPML1 inh 34.5 and DRD3 antagonist 12.1.
`Cc1ccc(CCNC(=O)C2CCC(=O)N2CCc2ccccc2)cc1` (configuration not stated) gave TRPML1 ag 1.4, D3 ag 6.3, TRPML1 inh 0.7 and DRD3 antagonist -14.9.
`CCc1ccccc1NC(=O)Cn1ccn(-c2cc(C)cc(C)c2)c(=O)c1=O` gave TRPML1 ag 1.8, D3 ag 0.0 and TRPML1 inh 2.6.
